# Assay outcomes from PubChem.
# The list is not random: actives were taken first. Their share in the collection is about 7.5%.
# VACV Venus inh – inhibitors of vaccinia virus (Venus reporter); Vaccinia virus Venus reporter expression, fluorescence; Potency, µM (titrated, usually from 36.5 µM), for inactives: top-dose activity change, negative = inhibition, most hits filed as inhibitors; actives 0.46% (n = 330,000); AID 720580; calls by dose curve; tested in A549 cells; also: potency is read from the fitted curve at half-maximal effect; nearly all actives have a fitted effect of over 30% in size
# Giardia FBPA inh – Giardia lamblia aldolase inhibition; A8B2U2; purified Giardia FBPA; Potency, µM (top dose mostly 59.6 µM), for the others: at the top dose activity, negative = inhibition, most hits filed as inhibitors; actives 0.71% (n = 290,000); AID 2451; also: potency is read from the fitted curve at half-maximal effect; nearly all actives have a fitted effect of over 55% in size
# Target sequence (A8B2U2 whole entry, looked up): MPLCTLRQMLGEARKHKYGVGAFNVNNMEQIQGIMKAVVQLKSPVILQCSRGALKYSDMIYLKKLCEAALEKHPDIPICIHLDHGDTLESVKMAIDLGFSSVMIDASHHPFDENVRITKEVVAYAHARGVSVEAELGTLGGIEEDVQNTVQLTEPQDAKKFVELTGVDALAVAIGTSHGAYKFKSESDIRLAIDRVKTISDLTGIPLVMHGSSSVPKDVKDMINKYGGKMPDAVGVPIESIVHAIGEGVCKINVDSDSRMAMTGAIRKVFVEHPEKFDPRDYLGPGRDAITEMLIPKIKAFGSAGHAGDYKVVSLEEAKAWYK
#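 40 nM FBPA preincubated 10 min at RT with compound (up to 57.5 uM final), then substrate plus GAPDH/TPI/NAD/arsenate coupling and diaphorase/resazurin added. Fluorescence read after 20 min at RT, 525/598 nm.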
# HCV inh – HCV inhibition | Huh7.5.1 HCVcc-Cre infection, luciferase reporter, 44 h | AID 651820 | actives 3.4% (n = 340,000) | Potency, µM (highest dose often 41.8 µM), for the others: at the highest dose activity change, negative = inhibition, actives largely listed as inhibitors; also: potency is read from the fitted curve at half-maximal effect
#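 Seed cells (1,000/well) for 4 h; treat with compound and infect with HCVcc-Cre, moi about 0.5. Incubate 44 h, then detect luciferase activity.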
# HCMV antiviral – inhibitors of human cytomegalovirus. HFF cells, HCMV-luciferase reporter, 72 h; stronger effect = lower value. actives 4.5% (n = 410,000). AID 1259415. activity change, negative = inhibition, % at 57.5 µM; in the data active = activity change below about -60%; inconclusive = no clear call, values can overlap the other calls; inactive = above about -39%
#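 Human foreskin fibroblasts infected with luciferase-reporter HCMV at MOI 1 PFU/cell, compounds at two doses. Luciferase measured 72 h post infection; normalized to buffer-only basal and Salinomycin (10uM) controls.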
# FMDV antiviral – blocks foot and mouth disease virus | Potency, µM (titrated, usually from 57.9 µM), without a hit: top-dose activity change, negative = inhibition, most hits filed as inhibitors | actives 1.2% (n = 410,000) | FMDV antiviral cell-based qHTS | AID 1159524; calls by dose curve; tested in HEK293T cells; also: read-out not given here; potency is read from the fitted curve at half-maximal effect; nearly all actives have a fitted effect of over 45% in size
# VACV mCherry inh – inhibitors of vaccinia virus infection (mCherry reporter signal) | Vaccinia virus mCherry reporter infection, fluorescence | Potency, µM (series often up to 36.5 µM), for inactives: top-dose activity change, negative = inhibition, actives largely listed as inhibitors | actives 0.63% (n = 310,000); calls by dose curve; tested in A549 cells; also: potency is read from the fitted curve at half-maximal effect; nearly all actives have a fitted effect of over 35% in size
# Active calls of the source: *; i = inactive; ? = inconclusive; · = no result shown; ! = repeats disagree; [ ] = dose if it differs, or a comment. Unless noted, calls follow the shape of the dose curve; as a rule, active = well fitted curve in the direction sought with a large enough effect; inconclusive = small, poorly fitted or top-dose-only effect, or another doubt; inactive = no such curve, though single readings can be large; an effect the other way counts as inactive or inconclusive. % is scaled to controls: 0 for no effect and ±100 for the full control effect.
SMILES,VACV Venus inh,Giardia FBPA inh,HCV inh,HCMV antiviral,FMDV antiviral,VACV mCherry inh
COc1ccc(/C=C/c2ccc3c(Br)ccc(O)c3n2)cc1,-19%,-7%,?,?,-3%,-16%
CCCNS(=O)(=O)c1ccc(OCC(=O)N2CCN(Cc3ccc4c(c3)OCO4)CC2)cc1,·,7%,?,?,-25%,·
COc1ccccc1N1CCN(C(=O)c2sc3nc(-c4ccc(F)cc4)cn3c2C)CC1,?,-1%,4.5µM*,-61*,0%,?
CCOc1cc(C(=O)Nc2ccc3c(c2)OCO3)ccc1OCCOc1ccccc1Cl,-17%,8%,-13%,19,-7%,-26%
CC(=O)NCC(N)C(=O)c1ccc(Cl)c(Cl)c1 (stereo not given),-17%,·,·,·,·,-12%
COc1ccccc1NC(=O)c1cc2n(n1)C(C(F)(F)F)CC(c1ccc3c(c1)OCO3)N2 (stereo not given),?,-29%,?,-25,0%,·
COc1ccc(CCN2C(=O)c3[nH]nc(-c4ccccc4O)c3C2c2ccccc2)cc1OC (stereo not given),?,5%,11µM*,?,?,-20%
Cc1ccc(C)c(N2CCN(C(=O)Nc3ccc4c(c3)N(C)C(=O)CS4)CC2)c1,?,5%,10µM*,-16,16µM*,-20%
Cc1ccc(CSc2nnc(SCC(=O)N/N=C/C=C/c3ccco3)s2)cc1,-14%,-17%,-2%,-61*,11%,i
C=CCSc1n[nH]c(-c2ccccc2)n1,-21%,-23%,0%,-89*,22%,·
CC(C)OC(=O)n1c(=S)oc2ccccc21,-15%,-5%,9%,22,·,-4%
CCCC(=O)OC/C(O)=C(\C#N)c1nc2ccccc2[nH]1,11%,?,25%,-73*,-11%,13%
Cc1ccc(OCC(=O)Nc2cc(C(=O)O)cc(C(=O)O)c2)cc1C,5%,7%,-3%,-65*,-6%,5%
O=C(/C=C/Nc1ccc(F)cc1F)c1cccs1,3%,-14%,0%,49,20µM*,-9%
O=C(COc1coc(CN2CCN(c3ccccc3)CC2)cc1=O)Nc1ccc(F)cc1,-7%,·,?,-83*,-22%,-12%
O=C(C1CC1)N1CCC(c2nc(-c3ccc(S(=O)(=O)NCC4CCCO4)cc3)no2)CC1 (stereo not given),·,3%,?,-96*,?,·
Cc1cc(C)c(S(=O)(=O)N2Cc3ccccc3-n3nncc3C2)c(C)c1,-22%,·,·,?,22µM*,-18%
O=C(Nc1ccc(CN2CCS(=O)(=O)CC2)cc1)c1ccc(Cl)cc1,-7%[7.34 µM],-2%,10µM*,?,-21%,-15%[7.34 µM]
COC(=O)c1ccc(C2=NOC(C)(c3nnc(Cc4ccccc4)o3)C2)cc1 (stereo not given),-18%,·,5%,-21,4%,i
O=C(CCS(=O)(=O)c1cc2c(cc1Cl)NC(=O)CO2)NCCc1ccccc1,-5%,·,0%,-104*!,-11%,-14%
COc1cc(C(F)(F)F)c(C(=O)NCc2cccc(Cl)c2)cn1,-8%,0%,4%,-4,4%,i
COC(=O)c1ccccc1C(=O)N(Cc1cccnc1)CC1CCCN(C2CCCCC2)C1 (stereo not given),·,-7%,11%,-26,2%,·
Cc1[nH]n(-c2ccccc2)c(=O)c1C=Nc1ccc(S(=O)(=O)N=C(N)N)cc1,·,-5%,-1%,-17,21%,·
FC(F)(F)c1cc(CCN2CCNC[C@@H]2c2ccccc2)cc(C(F)(F)F)c1,?,·,?,4,-12%,-10%
COc1cccc(NC(=O)C(c2ccccc2)N2CCNC(=O)C2)c1 (stereo not given),·,2%,·,·,·,·
SMILES,VACV Venus inh,Giardia FBPA inh,HCV inh,HCMV antiviral,FMDV antiviral,VACV mCherry inh
CCN(CC)C(=O)CSc1nc2c(sc(=S)n2CC)c(=O)n1-c1ccccc1,·,5%,-29%,-72*,?,·
Cc1nn(C)c(C)c1CCC(=O)NC1CC(C)(C)Cc2c1cnn2-c1ccccc1 (stereo not given),-15%,·,-4%,-69*,-7%,-13%
Clc1ccc(OCc2nc3ccccc3[nH]2)cc1,-8%,-10%,11µM*,37,6%,-9%
COc1ccc(-c2cn3cccnc3n2)cc1NC(=O)Nc1cc(C)ccc1C,-29%,·,·,-69*,5%,-25%
C#CCOCCOCCOCCNc1nc(N2CCN(C(=O)CCCCCCCCCCNC(=O)[C@H](CCCCN)n3cc(CCO)nn3)CC2)nc(N2CCN(C(=O)CCCCCCCCCCNC(=O)[C@H](CCCCN)n3cc(C[C@@H](C)CC)nn3)CC2)n1,10µM*,·,11%,·,?,-27%
CC(C)[C@H](NC(=O)OC(C)(C)C)c1nnc(S(=O)(=O)Cc2c(F)cccc2Cl)o1,-14%,3%,?,-76*,35µM*,i
CC(=O)O[C@H](C(=O)O[C@@H]1C[C@@H](CCC[C@H]2O[C@H](C(=O)OC(C)C)CC[C@@H]2C)O[C@@H](CC#N)C1)c1ccccc1,·,-1%,·,·,·,·
c1ccc(N2CCN(c3ccccc3)C2c2cccnc2)cc1,-18%,-8%,-9%,-21,10µM*,·
Cc1c(C(=O)NCCc2cccnc2)cnn1-c1ncc2c(n1)-c1ccccc1CC2,-25%,·,·,·,-10%,?
O=C1CCC[C@H]2[C@@H](Cc3ccccc3)[C@H](NCc3cccs3)CC[C@]23CCCN13,·,·,·,20,·,·
COc1ccc(-c2ccc(NS(=O)(=O)c3ccc(OC)c(OC)c3)cc2)nn1,-6%,·,·,-11,24%,i
Cc1cccc(CNCCn2cc(C(=O)Nc3ccccc3)nn2)c1,-16%,·,·,·,10%,-15%
O=C(CNC(=O)N1CC(=O)Nc2ccccc21)NCCc1cccc(F)c1,-10%,0%,7%,-1,0%,-11%
CC(=O)c1ccc(NC(=O)NC2CCCc3ccccc32)cc1 (stereo not given),·,5%,?,5,0%,·
COc1ccc(C2CC(c3cccc(Cl)c3)=NN2c2ccc(S(N)(=O)=O)cc2)cc1 (stereo not given),-28%,·,13µM*,1,?,?
COc1ccc(-c2noc(-c3ccccc3C(=O)Nc3cccc(OC)c3)n2)cc1,-14%,-3%,?,-36,-15%,·
